Results as given in the supplement of paper PMC10849652.
The full data set covers some 8,800 targets. This sample favours those with a hit. About 0.5% of all pairs of compound and target were hits. Values without a mark were called inactive.

Assays:
Assay in all cases: log2 fold change, soluble protein after heating vs DMSO (PISA); higher = thermal stabilisation; K562 lysate, 10 uM; active = over 0.2 and 3.5 SD of the protein, either way, in both replicates (recomputed)
[1] = compound: C1=CC=C(C=C1)[C@H](COC2=CC3=C(C=C2)NC(=O)N3)NC(=O)C4=CC=CN(C4=O)CC5=CC(=C(C=C5)F)F
Summary of the method: (§1)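 Quantification was by TMTpro 16plex LC-MS/MS with equalised channel sums, applied to the supernatant after 21,000xg for 90 min. Samples were crude K562 extract at 1 mg/mL protein in PBS pH 7.4 with 1 mM MgCl2, treated with 10 μM compound for 30 min, heated for 3 min across 48°C-58°C, pooled and brought to 0.5% NP-40 at 4°C. Values are log-two fold changes in thermal stability relative to solvent controls, from duplicates.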

[2] = compound: CC1=C(SC2=C1C(=N[C@H](C3=NN=C(N32)C)CC(=O)N)C4=CC=C(C=C4)Cl)C
Summary of the method: as §1

[3] = compound: CC1=C2C(=CC=C1)N=C(N(C2=O)C3=CC=CC=C3C)CN4C=NC5=C(N=CN=C54)N
Summary of the method: as §1

[4] = compound: Cc1sc2c(c1C)C(c1ccc(Cl)cc1)=N[C@@H](CC(=O)OC(C)(C)C)c1nnc(C)n1-2
Summary of the method: as §1

[5] = compound: c1ccc([C@@H]2C[C@H]2NC2CCNCC2)cc1
Summary of the method: as §1

UniProt P25098, sequence (P25098 whole entry, looked up): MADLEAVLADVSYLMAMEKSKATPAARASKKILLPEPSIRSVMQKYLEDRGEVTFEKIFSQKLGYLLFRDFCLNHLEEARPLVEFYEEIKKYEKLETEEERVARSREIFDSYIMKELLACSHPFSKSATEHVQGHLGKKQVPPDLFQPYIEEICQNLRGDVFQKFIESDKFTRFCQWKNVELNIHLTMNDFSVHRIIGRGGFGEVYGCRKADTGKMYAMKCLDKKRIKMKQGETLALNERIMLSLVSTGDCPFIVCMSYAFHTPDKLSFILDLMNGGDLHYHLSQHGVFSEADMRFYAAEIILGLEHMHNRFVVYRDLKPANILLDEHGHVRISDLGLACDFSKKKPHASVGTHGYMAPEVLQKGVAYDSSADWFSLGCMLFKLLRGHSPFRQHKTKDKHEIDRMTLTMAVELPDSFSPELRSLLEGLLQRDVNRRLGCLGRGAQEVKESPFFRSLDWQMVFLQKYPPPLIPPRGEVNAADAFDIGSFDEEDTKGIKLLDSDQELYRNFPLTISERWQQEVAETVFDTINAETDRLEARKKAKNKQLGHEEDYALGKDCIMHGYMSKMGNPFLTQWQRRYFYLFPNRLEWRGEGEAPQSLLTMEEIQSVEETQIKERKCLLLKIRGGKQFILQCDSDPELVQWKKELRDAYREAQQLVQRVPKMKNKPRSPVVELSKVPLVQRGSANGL
UniProt Q0VDF9, sequence (Q0VDF9 whole entry, looked up): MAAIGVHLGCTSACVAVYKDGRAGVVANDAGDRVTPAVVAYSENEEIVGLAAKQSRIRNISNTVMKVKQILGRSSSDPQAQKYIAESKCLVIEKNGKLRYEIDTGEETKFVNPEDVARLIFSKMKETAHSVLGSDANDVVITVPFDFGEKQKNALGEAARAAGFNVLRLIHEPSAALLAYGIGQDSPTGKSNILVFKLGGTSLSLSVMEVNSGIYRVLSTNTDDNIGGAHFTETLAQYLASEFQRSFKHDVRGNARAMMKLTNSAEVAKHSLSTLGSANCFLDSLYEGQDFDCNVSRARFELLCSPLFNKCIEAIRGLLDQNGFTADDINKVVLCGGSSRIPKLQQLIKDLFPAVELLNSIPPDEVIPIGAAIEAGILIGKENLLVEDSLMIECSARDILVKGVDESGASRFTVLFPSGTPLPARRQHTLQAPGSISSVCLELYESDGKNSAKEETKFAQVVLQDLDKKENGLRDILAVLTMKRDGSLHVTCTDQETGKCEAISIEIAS
UniProt Q9NVX0, sequence (Q9NVX0 whole entry, looked up): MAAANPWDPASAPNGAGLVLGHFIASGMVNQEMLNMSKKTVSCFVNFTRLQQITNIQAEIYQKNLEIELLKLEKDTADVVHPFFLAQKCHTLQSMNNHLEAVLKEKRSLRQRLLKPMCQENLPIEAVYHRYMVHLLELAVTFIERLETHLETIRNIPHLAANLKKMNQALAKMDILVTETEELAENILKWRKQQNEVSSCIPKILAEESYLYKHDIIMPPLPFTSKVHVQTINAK
UniProt Q9H6D7, sequence (Q9H6D7 whole entry, looked up): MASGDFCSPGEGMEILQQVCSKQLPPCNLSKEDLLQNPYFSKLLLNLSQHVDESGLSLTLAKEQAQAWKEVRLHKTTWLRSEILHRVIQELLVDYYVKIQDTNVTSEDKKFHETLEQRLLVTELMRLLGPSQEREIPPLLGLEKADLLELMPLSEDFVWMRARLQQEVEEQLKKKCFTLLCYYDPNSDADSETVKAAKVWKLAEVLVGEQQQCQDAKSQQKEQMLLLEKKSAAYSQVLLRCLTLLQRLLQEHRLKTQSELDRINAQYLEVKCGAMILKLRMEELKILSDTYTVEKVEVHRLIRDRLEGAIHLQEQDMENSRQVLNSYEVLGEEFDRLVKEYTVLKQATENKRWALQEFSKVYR
UniProt P55084, sequence (P55084 whole entry, looked up): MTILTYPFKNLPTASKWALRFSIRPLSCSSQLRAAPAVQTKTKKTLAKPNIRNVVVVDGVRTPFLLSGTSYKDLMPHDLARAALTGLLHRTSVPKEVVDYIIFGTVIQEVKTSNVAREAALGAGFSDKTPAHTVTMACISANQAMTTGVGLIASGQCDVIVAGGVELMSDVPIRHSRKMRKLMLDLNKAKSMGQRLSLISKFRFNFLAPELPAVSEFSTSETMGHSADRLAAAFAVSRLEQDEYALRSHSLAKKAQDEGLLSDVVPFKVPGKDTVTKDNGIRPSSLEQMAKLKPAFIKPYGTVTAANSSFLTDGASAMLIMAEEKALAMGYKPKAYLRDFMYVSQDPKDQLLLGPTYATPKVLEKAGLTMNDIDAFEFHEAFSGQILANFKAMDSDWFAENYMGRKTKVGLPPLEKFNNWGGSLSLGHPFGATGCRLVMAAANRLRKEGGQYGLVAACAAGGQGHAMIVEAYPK
UniProt Q92759, sequence (Q92759 whole entry, looked up): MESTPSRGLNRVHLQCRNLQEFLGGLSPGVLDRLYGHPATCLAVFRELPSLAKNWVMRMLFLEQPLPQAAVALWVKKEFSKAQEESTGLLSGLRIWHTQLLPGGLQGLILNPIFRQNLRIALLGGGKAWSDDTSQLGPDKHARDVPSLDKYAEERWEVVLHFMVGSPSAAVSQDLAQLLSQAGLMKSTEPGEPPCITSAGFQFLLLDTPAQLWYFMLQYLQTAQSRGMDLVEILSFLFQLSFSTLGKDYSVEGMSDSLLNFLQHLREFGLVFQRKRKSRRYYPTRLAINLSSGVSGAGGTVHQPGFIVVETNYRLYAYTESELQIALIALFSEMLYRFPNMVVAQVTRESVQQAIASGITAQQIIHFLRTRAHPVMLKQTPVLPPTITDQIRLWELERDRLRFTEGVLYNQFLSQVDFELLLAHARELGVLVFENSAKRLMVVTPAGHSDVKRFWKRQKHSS
UniProt Q8TDG4, sequence (Q8TDG4 whole entry, looked up): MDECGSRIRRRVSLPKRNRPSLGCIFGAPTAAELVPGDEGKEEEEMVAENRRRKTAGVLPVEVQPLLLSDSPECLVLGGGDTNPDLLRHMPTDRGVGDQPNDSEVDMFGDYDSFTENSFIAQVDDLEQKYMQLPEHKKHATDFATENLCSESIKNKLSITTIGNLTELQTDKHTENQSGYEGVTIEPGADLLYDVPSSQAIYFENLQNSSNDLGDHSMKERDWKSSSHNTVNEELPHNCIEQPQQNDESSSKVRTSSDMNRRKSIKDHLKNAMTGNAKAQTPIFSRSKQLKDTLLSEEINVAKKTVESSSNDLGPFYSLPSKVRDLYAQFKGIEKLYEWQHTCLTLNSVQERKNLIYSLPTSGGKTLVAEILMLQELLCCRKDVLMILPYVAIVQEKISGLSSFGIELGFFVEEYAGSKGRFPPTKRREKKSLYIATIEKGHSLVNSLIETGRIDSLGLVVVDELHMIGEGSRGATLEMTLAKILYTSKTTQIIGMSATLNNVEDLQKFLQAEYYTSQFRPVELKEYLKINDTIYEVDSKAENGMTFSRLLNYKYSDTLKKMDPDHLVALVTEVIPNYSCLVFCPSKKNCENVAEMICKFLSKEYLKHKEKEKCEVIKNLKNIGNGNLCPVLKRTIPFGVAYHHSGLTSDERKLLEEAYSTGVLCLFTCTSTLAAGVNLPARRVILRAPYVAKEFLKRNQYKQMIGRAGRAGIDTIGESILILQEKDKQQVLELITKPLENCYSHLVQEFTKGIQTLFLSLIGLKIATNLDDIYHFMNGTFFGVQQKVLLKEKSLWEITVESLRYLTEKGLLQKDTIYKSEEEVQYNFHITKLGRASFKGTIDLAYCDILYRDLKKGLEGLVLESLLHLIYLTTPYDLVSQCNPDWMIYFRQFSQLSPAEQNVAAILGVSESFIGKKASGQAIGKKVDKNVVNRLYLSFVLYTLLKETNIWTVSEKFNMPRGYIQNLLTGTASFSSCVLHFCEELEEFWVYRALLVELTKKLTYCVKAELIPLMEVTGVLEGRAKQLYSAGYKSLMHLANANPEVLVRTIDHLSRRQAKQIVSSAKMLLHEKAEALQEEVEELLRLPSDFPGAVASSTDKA
UniProt Q92769, sequence (Q92769 whole entry, looked up): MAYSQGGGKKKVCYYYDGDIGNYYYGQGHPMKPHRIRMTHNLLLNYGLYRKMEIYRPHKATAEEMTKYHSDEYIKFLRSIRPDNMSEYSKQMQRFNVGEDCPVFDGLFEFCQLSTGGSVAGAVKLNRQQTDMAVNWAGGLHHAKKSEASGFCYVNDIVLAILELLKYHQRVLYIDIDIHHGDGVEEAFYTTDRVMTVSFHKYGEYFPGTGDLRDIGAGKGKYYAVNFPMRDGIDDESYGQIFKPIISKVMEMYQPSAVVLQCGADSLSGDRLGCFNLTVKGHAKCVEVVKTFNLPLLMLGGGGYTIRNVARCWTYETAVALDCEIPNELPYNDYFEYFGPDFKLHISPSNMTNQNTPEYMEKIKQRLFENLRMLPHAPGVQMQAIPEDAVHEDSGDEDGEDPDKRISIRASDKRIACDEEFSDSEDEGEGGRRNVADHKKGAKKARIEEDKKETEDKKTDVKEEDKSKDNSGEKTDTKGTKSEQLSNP

Target | log2 fold change [1] | log2 fold change [2] | log2 fold change [3] | log2 fold change [4] | log2 fold change [5]
GTF2H4 (UniProt Q92759) | -0.08 | 0.044 | 0.039 | 0.015 | 0.02
GRK2 (UniProt P25098) | -0.05 | 0.009 | 0.03 | 0.007 | -0.008
HSPA14 (UniProt Q0VDF9) | 0 | 0.011 | -0.004 | 0.025 | 0.017
HDAC2 (UniProt Q92769) | 0.004 | 0.002 | -0.017 | 0.02 | -0.004
HELQ (UniProt Q8TDG4) | 0.033 | 0.028 | 0.005 | -0.004 | -0.074
HAUS2 (UniProt Q9NVX0) | -0.186 | 0.148 | 0.077 | 0.016 | 0.176
H4C1 (UniProt P62805) | -0.063 | 0.037 | -0.031 | 0.664 (active) | 0.125
HADHB (UniProt P55084) | 0.053 | 0.021 | 0.105 | 0.167 | -0.048
HAUS4 (UniProt Q9H6D7) | -0.009 | -0.043 | 0.019 | 0.019 | 0.02
